Results filed as inconclusive are left out. Active and inactive are the calls of the source. Calls follow the shape of the dose curve; as a rule, active = well fitted inhibition curve with a large enough effect; inconclusive = small, poorly fitted or top-dose-only effect; inactive = flat fitted curve, though single readings scatter.
What follows are compounds tested on HEK293 (assay: Cytotoxic Profiling of Annotated Libraries Using Quantitative High-Throughput Screening (AID 1296008; also: nearly all actives have a fitted effect of over 60% in size)). Details: Five cell lines viability, CellTiter-Glo ATP luminescence, 48-72 h; max response: active compounds read low.
Procedure, shortened: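 Cells exposed to compounds for 48 or 72 hr at 37 degrees Celsius. Viability read as ATP-coupled luminescence with CellTiter-Glo after 10 min at room temperature.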
Potency is read from the fitted curve at half-maximal effect.

Row | SMILES | Potency
1 | CCN1CCN(Cc2ccc(C(=O)Nc3ccc(C)c(Oc4ccc5c(c4)CC(=O)N5)c3)cc2C(F)(F)F)CC1 | 13 µM (active)
2 | COC1CCN(c2cccc(-c3cc(NC(C)=O)nc(-n4nc(C)cc4C)n3)n2)CC1 | 9.2 µM (active)
3 | CC(C)(C[C@@](O)(Cc1cc2ccncc2[nH]1)C(F)(F)F)c1cc(F)ccc1O | 11.6 µM (active)
4 | CCN1CCN(Cc2ccc(NC(=O)c3ccc(C)c(Oc4ncnc5[nH]c(C)cc45)c3)cc2C(F)(F)F)CC1 | 13 µM (active)
5 | Cc1cc(N2CCOCC2)ccc1Nc1nc(NC2CCCCC2)c2[nH]cnc2n1 | 0.326 µM (active)
6 | C/C=C(/C)C(=O)O[C@H]1[C@H](OC(=O)/C(C)=C\C)[C@@]23C(CC1(C)C)[C@]1(CCC4[C@@]5(C)CC[C@H](O[C@@H]6O[C@H](C(=O)O)[C@@H](O)[C@H](O[C@@H]7O[C@H](CO)[C@H](O)[C@H](O)[C@H]7O[C@@H]7O[C@@H](C)[C@H](O)[C@@H](O)[C@H]7O[C@@H]7OC[C@@H](O)[C@H](O)[C@H]7O)[C@H]6O[C@@H]6O[C@H](CO)[C@H](O)[C@H](O)[C@H]6O)C(C)(C)C5CC[C@@]4(C)[C@]1(C)C[C@H]2O)O[C@H]3O (stereo partly drawn) | 1.74 µM (active)
7 | C=C1C(=O)OC2/C=C(\COC(C)=O)CC/C=C(\C=O)CC(OC(=O)C(C)CC)C12 (stereo not drawn) | 3.55 µM (active)
8 | CCCc1cc(C)[nH]c(=O)c1CNC(=O)c1cc(-c2ccnc(N3CCN(C)CC3)c2)cc2c1cnn2C(C)C | 8.2 µM (active)
9 | O=C(Nc1cccc([N+](=O)[O-])c1)c1cccc(S(=O)(=O)N2CCCCCC2)c1 | 6.51 µM (active)
10 | Cc1cc2occ(CN(C)CCN(C)Cc3cn(-c4cccc(C(F)(F)F)c4)c4ccccc34)c(=O)c2cc1C | 8.2 µM (active)
11 | Cc1ccc(NC(=O)C(C)C)cc1C1CCN(Cc2ccc(Oc3ccc(F)c(F)c3)cc2)CC1 | 13 µM (active)
12 | Cc1c[nH]c2ncnc(N3CCC(CN)(C(=O)Nc4cccc(OC(=O)N(C)C)c4)CC3)c12 | 3.66 µM (active)
13 | CC1(C)CC[C@]23CO[C@@]4(CCC5[C@@]6(C)CC[C@H](O[C@@H]7OC[C@H](O[C@@H]8O[C@H](CO)[C@@H](O)[C@H](O)[C@H]8O[C@@H]8OC[C@@H](O)[C@H](O)[C@H]8O)[C@H](O)[C@H]7O[C@@H]7O[C@H](CO)[C@@H](O)[C@H](O)[C@H]7O)[C@@](C)(CO)C6CC[C@@]5(C)[C@]4(C)C[C@H]2O)[C@@H]3C1 (stereo partly drawn) | 3.48 µM (active)
14 | C=C1C(=O)OC2C(OC(=O)C=C(C)C)C(C)=C3C(=O)C=C(C)C3C(O)C12 (stereo not drawn) | 6.4 µM (active)
15 | CCC(CC)C(c1ccc(Nc2nc3ccccc3s2)cc1)n1cncn1 (stereo not drawn) | 10.3 µM (active)
16 | COc1cc2c(cc1OC)CN(C(=O)/C=C/c1c(-c3ccccc3)n(C)c3ncccc13)CC2 | 7.31 µM (active)
17 | COc1ccc(C#Cc2ccc(C(=O)N3CCC[C@@H](O)C3)c(F)c2)cc1 | 13 µM (active)
18 | C[C@H]1[C@H](/C=C/c2ccc(-c3ccccc3C#N)cn2)[C@@H]2[C@@H](C)OC(=O)[C@@H]2C[C@@H]1C | 13 µM (active)
19 | O=C(NC1(c2ccccc2)CC1)c1c(CN2CCC(N3CCCCC3)CC2)c(-c2cccc(C(F)(F)F)c2)nc2cc(Br)ccc12 | 14.6 µM (active)

Row | SMILES | Potency
20 | CCCc1cc(C)[nH]c(=O)c1CNC(=O)c1cc(-c2ccc(N3CCN(C(C)C)CC3)nc2)cc2c1cnn2C(C)C | 11.6 µM (active)
21 | N#C/C(=C1\Nc2ccccc2S1)c1ccnc(NCCc2cccnc2)n1 | 7.31 µM (active)
22 | C=C1C(=O)O[C@@H]2C[C@@]3(C)CCCC(=C)[C@]3(O)C[C@H]12 | 13 µM (active)
23 | FC(F)(F)c1ccc(CNc2ccc(Cc3c[nH]c4ncc(Cl)cc34)cn2)cn1 | 26.3 µM (active)
24 | C=C1C(=O)O[C@H]2C[C@@H](C)[C@@H]3CCC(=O)[C@@]3(C)C[C@H]12 | 6.51 µM (active)
25 | C/C=C(\C)C(=O)O[C@H]1C=C(CO)C(=O)[C@H](OC(C)=O)[C@H]1C(C)C | 8.05 µM (active)
26 | COc1ccc(CNc2nc(N(CCO)CCO)nc3c2ncn3C(C)C)cc1 | 4.61 µM (active)
27 | COc1cc2c(NC3CCN(C(C)C)CC3)nc(N3CCC(F)(F)CC3)nc2cc1OCCCN1CCCC1 | 8.2 µM (active)
28 | C=C1C(=O)OC2/C=C(\C)CC3C=C(CC/C=C(\C)CCC12)C(=O)O3 (stereo not drawn) | 11.4 µM (active)
29 | C[C@H](Oc1cc(-c2cnn(C3CCNCC3)c2)cnc1N)c1c(Cl)ccc(F)c1Cl | 9.2 µM (active)
30 | N#Cc1cc(CN2CCC(Nc3ncnc4sc(Cl)cc34)CC2)ccc1F | 14.6 µM (active)
31 | N#Cc1ccc2ncnc(NCCc3ccccc3)c2c1 | 18.4 µM (active)
32 | CCC(C(C)O)n1ncn(-c2ccc(N3CCN(c4ccc(OCC5COC(Cn6cncn6)(c6ccc(F)cc6F)C5)cc4)CC3)cc2)c1=O (stereo not drawn) | 5.8 µM (active)
33 | Cc1[nH]c(/C=C2\C(=O)Nc3ccc(F)cc32)c(C)c1C(=O)NCCN1CCCC1 | 14.6 µM (active)
34 | CCCCCCCCC(=O)N[C@H](CN1CCCC1)[C@H](O)c1ccc2c(c1)OCCO2 | 7.31 µM (active)
35 | Nc1nc(Nc2ccc3c(c2)CCC(N2CCCC2)CC3)nn1-c1cc2c(nn1)-c1ccccc1CCC2 (stereo not drawn) | 8.2 µM (active)
36 | CCCCCCCCn1cc(CN(CC)CC)c2cc(-c3cnc(N)nc3)ccc21 | 16.4 µM (active)
37 | Cc1cc(N2CCN(C(=O)Oc3ccc(-c4ccccc4)cn3)CC2)c2ccccc2n1 | 8.2 µM (active)
38 | CN(C)C(=O)COC(=O)c1cc(-c2ccc(C3CCNCC3)cc2)c2ccc(-c3ccc(C(F)(F)F)cc3)cc2c1 | 4.61 µM (active)
